Inconclusive results are not listed. Entries that show only a call come without a potency. Activity calls are given as the source filed them. Calls come from the whole dose curve; as a rule, active = well fitted curve in the direction sought with a large enough effect; inconclusive = small, poorly fitted or top-dose-only effect, or another doubt; inactive = no such curve, though single readings can be large; an effect the other way counts as inactive or inconclusive.

Three compounds from PubChem BioAssay (NCATS) can be followed below.

Assay [1] in a line: Cell Viability - LYMP2-024 (AID 988).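 Note: potency is the fitted concentration of half-maximal effect; cells exposed to compound for 24 hr at 37 °C; nearly all actives have a fitted effect of over 60% in size.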 An outline of the steps: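 Acute toxicity is measured as concentration-dependent loss of intracellular ATP in a human lymphoblastoid line treated 24 hours at 37 C. Luciferase luminescence quantifies ATP; AC50 values come from standard Hill-equation modelling.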
A short description of assay [2]: Cell Viability - LYMP2-026 (AID 989).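 Note: potency is the fitted concentration of half-maximal effect; cells exposed to compound for 24 h at 37 °C; nearly all actives have a fitted effect of over 50% in size.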 The method in brief: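 Concentration-dependent loss of intracellular ATP in human lymphoblastoid cells after 24 hr at 37 C, quantified by luciferase luminescence. AC50 derived from standard Hill equation.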
The target of assay [3] is Luciferin 4-monooxygenase (Photinus pyralis) (UniProt P08659). As to the kind of experiment: Biochemical firefly luciferase enzyme assay for NPC (AID 624030).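 Note: purified P. pyralis luciferase at 10 nM with luciferin and ATP substrate; series mostly up to about 59 µM; nearly all actives have a fitted effect of over 70% in size.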 An outline of the steps: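 Direct inhibition of firefly luciferase enzyme (10 nM final, 50 mM Tris Acetate) assessed by luminescence within 5 minutes. Percent activity scaled between DMSO and PTC124 positive control, with concentration-effect curves classified by fit quality and response.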

Assay [4] is described as follows: Confirmation and Secondary Assay for Modulators of Hemoglobin Beta Chain Splicing at IVS2 654 locus (AID 910).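 Note: HeLa cells stably carrying EGFP split by mutant beta-globin IVS2-654 intron; per-well total GFP intensity by laser scanning cytometry after 2-day treatment.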 An outline of the steps:
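Readout: per-well total peak green fluorescence (488 nm ex, 500–520 nm em) from objects 5–250 µm, reflecting correct splicing of an EGFP-654 reporter. Compounds were applied for 2 days at 37 °C to overnight-plated HeLa EGFP-654 cells; controls were DMSO and 500 nM IVS2-654 PNA.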

Assay [5] is described as follows: Confirmation and Secondary Assay for Modulators of Hemoglobin Beta Chain Splicing at IVS2 705 locus (AID 930).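 Note: HeLa cells stably expressing the EGFP-705 splicing reporter; series mostly up to about 46 µM.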 The method in brief: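 HeLa cells stably carrying EGFP interrupted by mutant beta-globin IVS2-705 intron (CMV-driven) were seeded at 500 cells/well, treated next day with compound for 2 days at 37C; corrected splicing restores EGFP, read as total peak GFP intensity per well.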

Chain of Luciferin 4-monooxygenase (Photinus pyralis) (P08659 whole entry, looked up): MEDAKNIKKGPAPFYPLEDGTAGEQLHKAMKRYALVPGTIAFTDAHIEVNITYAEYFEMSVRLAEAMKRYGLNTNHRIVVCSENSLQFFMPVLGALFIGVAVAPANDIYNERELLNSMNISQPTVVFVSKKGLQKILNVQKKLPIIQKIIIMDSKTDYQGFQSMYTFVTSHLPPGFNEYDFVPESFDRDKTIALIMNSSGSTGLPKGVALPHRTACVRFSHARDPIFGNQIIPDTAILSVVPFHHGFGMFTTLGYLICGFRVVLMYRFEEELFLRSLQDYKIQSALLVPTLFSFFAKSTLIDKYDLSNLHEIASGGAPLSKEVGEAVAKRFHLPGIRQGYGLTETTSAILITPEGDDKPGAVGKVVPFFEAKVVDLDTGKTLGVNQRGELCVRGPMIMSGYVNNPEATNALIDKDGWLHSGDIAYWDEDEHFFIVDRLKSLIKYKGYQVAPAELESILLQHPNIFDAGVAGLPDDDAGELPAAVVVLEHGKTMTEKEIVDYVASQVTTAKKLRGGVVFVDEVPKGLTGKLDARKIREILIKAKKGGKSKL

With `c1cc(OCC2CO2)cc(OCC2CO2)c1` (stereo not given), the Potency in assay [1] and in assay [2] was 39.8 µM (active) throughout.

For the compound `CC1(C)CC/C(=C\c2ccc(Cl)cc2)C1(O)Cn1cncn1` (stereo not given), the Potency entry in assay [3] was “inactive”.

Take `CCOP(=S)(OCC)SCn1c(=O)oc2cc(Cl)ccc21`: the Potency entry in assay [4] was “inactive”. Moreover, in assay [5], the call was inactive.
